Inconclusive results are not listed. Activity calls are given as the source filed them. Unless noted, calls follow the shape of the dose curve; as a rule, active = well fitted curve in the direction sought with a large enough effect; inconclusive = small, poorly fitted or top-dose-only effect, or another doubt; inactive = no such curve, though single readings can be large; an effect the other way counts as inactive or inconclusive.

The target of experiment [1] is Estrogen receptor (Homo sapiens) (UniProt P03372). The experiment can be described thus: qHTS assay for small molecule antagonists of estrogen receptor alpha signaling (AID 588513; active = well fitted curve in the direction sought with a large enough effect in the signal ratio, with a control signal flat, not every such curve was filed as active; the % refers to the signal ratio; also: % is scaled to controls: 0 for no effect and ±100 for the full control effect). Summed up: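 Fluorescence from CCF4 substrate after 2 h at room temperature gave reporter activity; cells had been exposed to compound and 0.5nM 17-beta-estradiol for 18 h at 37 C. Hill-equation fitting yielded IC50 and maximal response.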

The target is the same in experiment [2]. In words: qHTS assay for small molecule agonists of estrogen receptor alpha signaling (AID 588514; calls by dose curve;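 also: 0% = vehicle only and 100% = reference agonist; nearly all actives have a fitted effect of over 70% in size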). In short, it runs like this: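 EC50 and efficacy came from Hill fits of beta-lactamase reporter signal (CCF4 dye, 2 h at room temperature) scaled between DMSO and 20 nM 17-beta-estradiol. Agonist mode: HEK293 ER-alpha-UAS-bla cells in charcoal/dextran-stripped serum medium, 18 h compound exposure at 37 C.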

The target of experiment [3] is Glucocorticoid receptor (Homo sapiens) (UniProt P04150). The experiment can be described thus: qHTS assay for small molecule agonists of glucocorticoid receptor signaling (AID 588532; active = well fitted curve in the direction sought with a large enough effect in the signal ratio, with a control signal flat; the % refers to the signal ratio;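 also: 100% = dexamethasone at 0.1 µM and 0% = DMSO only wells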). The note with it: HeLa MMTV-bla, beta-lactamase ratio, agonist, 18 h; stronger effect = higher value; percent of dexamethasone control, DMSO zero. Summed up: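 MMTV-bla HeLa, beta-lactamase reporter; medium with 1% charcoal/dextran-stripped FBS; cpds up to 92 uM, 18 h, 37 C; CCF4 readout 460/530 nm; Hill fit → EC50, efficacy vs 0.1 uM dexamethasone = 100%.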

Experiment [4] in a line: qHTS assay for small molecule antagonists of peroxisome proliferator-activated receptor delta signaling (AID 588535; active = well fitted inhibition curve with a large enough effect in the signal ratio, with a control signal flat, not every such curve was filed as active; the % refers to the signal ratio;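 as to max response: cells co-treated with a PPAR-delta agonist as stimulator during compound exposure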). The note with it: HEK293T PPARd-UAS-bla, beta-lactamase FRET ratio, 18 h; 460 nm channel. In short, it runs like this:
(§1)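 Inhibition of PPAR-delta response element-driven beta-lactamase expression is measured in HEK293T cells exposed to a compound titration series for 18 hrs at 37 C. Half-maximal inhibition comes from Hill equation fitting.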

Experiment [5] concerns the target Peroxisome proliferator-activated receptor delta (Homo sapiens) (UniProt Q03181). The description is as above. In short, it runs like this: as §1
The target of experiment [6] is Peroxisome proliferator-activated receptor gamma (Homo sapiens) (UniProt P37231). In words: qHTS assay for small molecule agonists of peroxisome proliferator-activated receptor gamma signaling (AID 588536; active = well fitted curve in the direction sought with a large enough effect in the signal ratio, with a control signal flat, not every such curve was filed as active; the % refers to the signal ratio;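 also: 0% = DMSO basal wells and 100% = rosiglitazone at 2 µM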). Summed up:
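Compound treatment: 16 h, 37 C, HEK293 GeneBLAzer cells. Detection: CCF4, 2 h RT. Values: Hill-fit EC50, efficacy as % of 2 uM rosiglitazone.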

Experiment [7] in a line: qHTS assay for small molecule agonists of retinoid X receptor alpha signaling (AID 588544). The note with it: HEK293T RXRa-UAS-bla, beta-lactamase reporter, 18 h; 530 nm emission.
Experiment [8] concerns the target Thyroid hormone receptor beta (Homo sapiens) (UniProt P10828). The experiment can be described thus: qHTS assay for small molecule agonists of thyroid hormone receptor beta signaling (AID 588545; calls by dose curve). In short, it runs like this: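 Cells (2500/well) were seeded, incubated 4 hrs at 37 C, dosed with a compound series, incubated 18 hrs, loaded with CCF4 dye for 2 hrs at RT, then read for fluorescence. Data were scaled between DMSO (0%) and 10 nM T3 (100%).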

A short description of experiment [9]: qHTS assay for small molecule antagonists of retinoid X receptor alpha signaling (AID 588546; active = well fitted inhibition curve with a large enough effect in the signal ratio, with a control signal flat, not every such curve was filed as active; the % refers to the signal ratio;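 also: cells stimulated with 9-cis-retinoic acid as agonist; % is scaled to controls: 0 for no effect and ±100 for the full control effect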). To be noted: HEK293T RXRa-UAS-bla, beta-lactamase ratio, antagonist mode; measured here: W530 green channel, cytotoxicity proxy. In short, it runs like this: (§2)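 Beta-lactamase reporter inhibition, read as CCF4 fluorescence ratio (ex 405, em 460/530 nm) after 2 h at RT. HEK293T UAS-bla cells, 2500/well, were stimulated with 9-cis-RA at 500 or 100 nM final alongside test compound for 18 h at 37 C.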

The target of experiment [10] is Retinoic acid receptor RXR-alpha (Homo sapiens) (UniProt P19793). The description is as above. The note with it: HEK293T RXRa-UAS-bla, beta-lactamase ratio, antagonist mode. Summed up:
as §2

In experiment [11] the target is Thyroid hormone receptor beta (Homo sapiens) (UniProt P10828). The experiment can be described thus: qHTS assay for small molecule antagonists of thyroid hormone receptor beta signaling (AID 588547; active = well fitted inhibition curve with a large enough effect in the signal ratio, with a control signal flat, not every such curve was filed as active; the % refers to the signal ratio;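 also: cells stimulated with 0.4 nM T3 agonist during compound exposure; series mostly up to about 77 µM; % is scaled to controls: 0 for no effect and ±100 for the full control effect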). The note with it: TR-UAS-bla HEK293, beta-lactamase ratio, antagonist mode, 18 h. In short, it runs like this:
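TR-UAS-bla GripTite HEK293 cells in 2% charcoal/dextran FBS medium were preincubated 4 h at 37 C, given compound (0.59 nM to 92 uM) plus 0.4 nM T3 (final) for 18 h, then CCF4 for 2 h at RT; Hill fit gave IC50.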

Experiment [12] in a line: qHTS assay for small molecule activators of the p53 signaling pathway (AID 651743; active = well fitted activation curve with a large enough effect in the signal ratio, not every such curve was filed as active; the % refers to the signal ratio; also: series mostly up to about 92 µM; % of control where 0% means no effect). To be noted: HCT-116 p53RE-bla, beta-lactamase FRET ratio, 16 h; activation: stronger effect = higher value. Summed up:
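Agonist-mode quantitative HTS in HCT-116 cells carrying a p53-response-element beta-lactamase reporter; 16 h compound treatment at 37 C, then FRET substrate loading for 2 h at room temperature and fluorescence read.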

A short description of experiment [13]: qHTS assay for environmental chemicals that activate the Aryl hydrocarbon Receptor (AhR) signaling pathway (AID 651777). Also: % of control where 0% means no effect; nearly all actives have a fitted effect of over 15% in size. The note with it: 1A2-DRE human hepatoma cells, luciferase, 24 h; activation: stronger effect = higher value. Summed up:
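Stable CYP1A2 promoter/DRE-luciferase human hepatoma line treated 24 hr; One-Glo luminescence, 30 min RT.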

Experiment [14] addresses Peroxisome proliferator-activated receptor alpha (Homo sapiens) (UniProt Q07869). The experiment can be described thus: qHTS assay for small molecule agonists of the peroxisome proliferator-activated receptor alpha (PPARalpha) signaling pathway (AID 651778). Also: % of control where 0% means no effect. The note with it: PathHunter PPARalpha complementation, chemiluminescence, 6 h; max response: stronger effect = higher value. Summed up: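 Cells plated at 2,000/well and held overnight at 37 C, 5% CO2, then compound added by pin tool for 6 hr; after PathHunter detection reagent and 60 min at room temperature, chemiluminescence from enzyme complementation was read.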

The nature of experiment [15]: qHTS assay for small molecule agonists of the antioxidant response element (ARE) signaling pathway measured by Nrf2-dependant transcriptional activity (AID 720636; active = well fitted curve in the direction sought with a large enough effect in the repeat runs; an effect the other way counts as inactive or inconclusive;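 also: HepG2 cells with an ARE-driven luciferase reporter; % of control where 0% means no effect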). In short, it runs like this:
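Reporter gene assay, HepG2 ARE-luc: 16 hr compound, 37 C, 5% CO2; read-out luciferase luminescence.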

Experiment [16] is described as follows: qHTS assay for small molecule agonists of the antioxidant response element (ARE) signaling pathway measured by Nrf2-dependant transcriptional activity - cell viability counter screen (AID 720653; active = well fitted curve in the direction sought with a large enough effect in the repeat runs; an effect the other way counts as inactive or inconclusive; also: % is scaled to controls: 0 for no effect and ±100 for the full control effect). To be noted: ARE-bla HepG2 viability, CellTiter-Glo ATP luminescence, 16 h; max response: stronger effect = lower value. Summed up: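 ARE-bla HepG2 cells (2,000/well) rested 5 hrs at 37C/5% CO2, then exposed to compounds in DMSO for 16 hrs. Viability was read in the same wells as intracellular ATP by luminescence, 30 min at room temperature after reagent addition.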

Experiment [17] can be described thus: qHTS assay for cell viability of HEK293 cells (AID 743288). Also: % is scaled to controls: 0 for no effect and ±100 for the full control effect; nearly all actives have a fitted effect of over 50% in size. To be noted: ATP luminescence (CellTiter-Glo), 18 h; max response: stronger effect = lower value. In short, it runs like this:
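Viable-cell counts were inferred from luciferase-based ATP content in HEK293 cells seeded at 2,000/well, pre-incubated ≥5 h, then dosed with DMSO-solubilised compounds for 18 h at 37 C.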

Experiment [18] is described as follows: qHTS assay for cell viability of the p53RE-bla HCT-116 cell line (AID 743292). Also: % is scaled to controls: 0 for no effect and ±100 for the full control effect; nearly all actives have a fitted effect of over 55% in size. In short, it runs like this: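 Readout: CellTiter-Glo luminescence after 30 min RT. Treatment: compounds in DMSO, 16 h, 37 C. Cells: CellSensor p53RE-bla HCT-116, 4,000/well, preincubated 5 h.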
The target of experiment [19] is Nuclear receptor subfamily 1 group I member 2 (Rattus norvegicus) (UniProt Q9R1A7). In words: qHTS assay for small molecule activators of the rat pregnane X receptor (rPXR) signaling pathway (AID 651751; call rule not given here; also: 0% is about no effect). The note with it: rPXR reporter cells, luciferase (One-Glo), 24 h.
Experiment [20] in a line: qHTS assay for small molecule activators of the human pregnane X receptor (PXR) signaling pathway (AID 720659; call rule not given here; also: 0% is about no effect).

Chain of Thyroid hormone receptor beta (Homo sapiens) (P10828 whole entry, looked up): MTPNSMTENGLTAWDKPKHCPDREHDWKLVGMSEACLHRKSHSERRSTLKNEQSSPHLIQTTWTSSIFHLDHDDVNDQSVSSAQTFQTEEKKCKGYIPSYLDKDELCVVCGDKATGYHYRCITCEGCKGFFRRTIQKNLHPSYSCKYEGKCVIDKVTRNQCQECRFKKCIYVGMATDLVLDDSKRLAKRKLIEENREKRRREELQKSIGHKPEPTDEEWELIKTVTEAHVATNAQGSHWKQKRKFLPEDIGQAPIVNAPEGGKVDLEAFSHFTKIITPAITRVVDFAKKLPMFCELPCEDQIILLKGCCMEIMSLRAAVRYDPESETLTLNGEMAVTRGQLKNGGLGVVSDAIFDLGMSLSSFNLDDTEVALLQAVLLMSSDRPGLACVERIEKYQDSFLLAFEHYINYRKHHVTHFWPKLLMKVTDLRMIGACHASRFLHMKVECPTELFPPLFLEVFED
Chain of Peroxisome proliferator-activated receptor delta (Homo sapiens) (Q03181 whole entry, looked up): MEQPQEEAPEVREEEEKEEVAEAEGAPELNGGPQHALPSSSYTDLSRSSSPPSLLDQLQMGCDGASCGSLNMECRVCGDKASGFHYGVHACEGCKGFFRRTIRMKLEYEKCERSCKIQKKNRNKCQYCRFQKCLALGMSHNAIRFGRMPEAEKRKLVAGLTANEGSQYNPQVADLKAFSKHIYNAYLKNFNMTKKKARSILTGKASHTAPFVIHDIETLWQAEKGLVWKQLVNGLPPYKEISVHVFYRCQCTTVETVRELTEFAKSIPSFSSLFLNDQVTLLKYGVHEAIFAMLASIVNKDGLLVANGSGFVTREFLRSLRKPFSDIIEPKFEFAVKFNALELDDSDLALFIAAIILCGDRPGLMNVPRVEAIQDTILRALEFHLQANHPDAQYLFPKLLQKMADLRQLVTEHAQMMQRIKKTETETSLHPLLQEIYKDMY
Chain of Peroxisome proliferator-activated receptor alpha (Homo sapiens) (Q07869 whole entry, looked up): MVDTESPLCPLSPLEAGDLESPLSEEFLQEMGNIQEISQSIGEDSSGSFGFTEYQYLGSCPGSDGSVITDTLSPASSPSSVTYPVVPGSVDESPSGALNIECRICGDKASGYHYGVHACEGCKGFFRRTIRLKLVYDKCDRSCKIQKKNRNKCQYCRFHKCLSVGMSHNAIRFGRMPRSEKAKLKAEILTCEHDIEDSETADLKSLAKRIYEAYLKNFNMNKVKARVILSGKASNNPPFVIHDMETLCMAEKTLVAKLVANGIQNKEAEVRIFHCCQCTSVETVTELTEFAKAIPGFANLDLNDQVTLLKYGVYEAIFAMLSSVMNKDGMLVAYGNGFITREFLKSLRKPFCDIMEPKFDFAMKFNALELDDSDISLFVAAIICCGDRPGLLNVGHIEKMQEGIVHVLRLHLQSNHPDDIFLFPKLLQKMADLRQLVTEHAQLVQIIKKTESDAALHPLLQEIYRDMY
Chain of Retinoic acid receptor RXR-alpha (Homo sapiens) (P19793 whole entry, looked up): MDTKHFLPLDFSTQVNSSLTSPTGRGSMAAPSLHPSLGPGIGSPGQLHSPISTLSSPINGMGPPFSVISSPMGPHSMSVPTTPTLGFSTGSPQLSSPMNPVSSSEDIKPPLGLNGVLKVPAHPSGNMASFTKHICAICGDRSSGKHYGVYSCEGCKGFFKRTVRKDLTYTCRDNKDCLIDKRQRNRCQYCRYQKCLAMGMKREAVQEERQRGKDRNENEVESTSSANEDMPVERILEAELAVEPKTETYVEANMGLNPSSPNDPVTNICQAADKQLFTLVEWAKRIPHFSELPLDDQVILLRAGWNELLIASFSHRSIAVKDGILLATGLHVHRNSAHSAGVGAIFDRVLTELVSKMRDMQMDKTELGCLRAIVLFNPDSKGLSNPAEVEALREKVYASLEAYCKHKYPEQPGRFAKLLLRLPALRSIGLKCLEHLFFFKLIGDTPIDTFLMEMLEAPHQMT
Chain of Peroxisome proliferator-activated receptor gamma (Homo sapiens) (P37231 whole entry, looked up): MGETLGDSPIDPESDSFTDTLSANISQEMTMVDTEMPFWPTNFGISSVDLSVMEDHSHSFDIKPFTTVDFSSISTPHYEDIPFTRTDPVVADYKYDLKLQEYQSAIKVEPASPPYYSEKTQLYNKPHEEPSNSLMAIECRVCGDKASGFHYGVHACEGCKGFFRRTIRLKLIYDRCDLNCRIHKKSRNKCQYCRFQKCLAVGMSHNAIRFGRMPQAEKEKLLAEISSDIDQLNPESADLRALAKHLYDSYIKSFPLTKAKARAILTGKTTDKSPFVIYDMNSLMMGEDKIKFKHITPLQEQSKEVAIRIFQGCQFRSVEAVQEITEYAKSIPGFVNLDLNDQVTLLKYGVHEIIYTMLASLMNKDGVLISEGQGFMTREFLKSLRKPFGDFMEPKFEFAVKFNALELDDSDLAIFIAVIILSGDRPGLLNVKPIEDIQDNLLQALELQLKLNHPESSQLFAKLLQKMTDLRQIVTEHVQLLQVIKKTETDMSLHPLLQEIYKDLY
Chain of Nuclear receptor subfamily 1 group I member 2 (Rattus norvegicus) (Q9R1A7 whole entry, looked up): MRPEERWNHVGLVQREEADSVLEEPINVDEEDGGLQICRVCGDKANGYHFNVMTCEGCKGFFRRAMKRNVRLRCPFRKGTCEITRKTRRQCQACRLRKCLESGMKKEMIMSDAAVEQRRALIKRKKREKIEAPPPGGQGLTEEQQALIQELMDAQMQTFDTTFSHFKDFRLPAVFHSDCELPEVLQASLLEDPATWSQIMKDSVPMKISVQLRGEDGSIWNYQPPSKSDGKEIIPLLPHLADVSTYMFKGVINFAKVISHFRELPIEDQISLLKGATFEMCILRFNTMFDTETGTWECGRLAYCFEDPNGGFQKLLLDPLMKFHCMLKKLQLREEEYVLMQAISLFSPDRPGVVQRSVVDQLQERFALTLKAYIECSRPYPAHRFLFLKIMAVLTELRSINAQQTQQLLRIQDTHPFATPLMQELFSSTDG
Chain of Glucocorticoid receptor (Homo sapiens) (P04150 whole entry, looked up): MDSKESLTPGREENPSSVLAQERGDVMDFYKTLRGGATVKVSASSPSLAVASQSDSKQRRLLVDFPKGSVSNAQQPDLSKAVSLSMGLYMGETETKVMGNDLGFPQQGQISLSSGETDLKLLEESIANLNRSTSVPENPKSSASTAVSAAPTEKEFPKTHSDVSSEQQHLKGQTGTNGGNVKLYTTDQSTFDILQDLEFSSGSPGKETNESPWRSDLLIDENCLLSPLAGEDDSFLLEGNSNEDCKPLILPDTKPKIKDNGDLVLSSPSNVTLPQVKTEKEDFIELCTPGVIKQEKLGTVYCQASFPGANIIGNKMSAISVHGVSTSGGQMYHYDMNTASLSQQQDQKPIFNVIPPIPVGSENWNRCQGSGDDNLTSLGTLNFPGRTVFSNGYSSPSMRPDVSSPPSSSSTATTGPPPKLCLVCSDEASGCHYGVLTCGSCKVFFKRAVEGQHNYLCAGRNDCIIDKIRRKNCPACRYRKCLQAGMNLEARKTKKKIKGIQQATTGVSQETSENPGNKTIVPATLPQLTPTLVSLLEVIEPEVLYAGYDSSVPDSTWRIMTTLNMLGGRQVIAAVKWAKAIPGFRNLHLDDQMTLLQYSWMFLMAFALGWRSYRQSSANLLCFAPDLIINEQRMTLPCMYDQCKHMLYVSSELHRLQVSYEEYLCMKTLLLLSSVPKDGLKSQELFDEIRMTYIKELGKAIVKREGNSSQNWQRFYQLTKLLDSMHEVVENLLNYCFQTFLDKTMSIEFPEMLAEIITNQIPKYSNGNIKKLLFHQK
Chain of Estrogen receptor (Homo sapiens) (P03372 whole entry, looked up): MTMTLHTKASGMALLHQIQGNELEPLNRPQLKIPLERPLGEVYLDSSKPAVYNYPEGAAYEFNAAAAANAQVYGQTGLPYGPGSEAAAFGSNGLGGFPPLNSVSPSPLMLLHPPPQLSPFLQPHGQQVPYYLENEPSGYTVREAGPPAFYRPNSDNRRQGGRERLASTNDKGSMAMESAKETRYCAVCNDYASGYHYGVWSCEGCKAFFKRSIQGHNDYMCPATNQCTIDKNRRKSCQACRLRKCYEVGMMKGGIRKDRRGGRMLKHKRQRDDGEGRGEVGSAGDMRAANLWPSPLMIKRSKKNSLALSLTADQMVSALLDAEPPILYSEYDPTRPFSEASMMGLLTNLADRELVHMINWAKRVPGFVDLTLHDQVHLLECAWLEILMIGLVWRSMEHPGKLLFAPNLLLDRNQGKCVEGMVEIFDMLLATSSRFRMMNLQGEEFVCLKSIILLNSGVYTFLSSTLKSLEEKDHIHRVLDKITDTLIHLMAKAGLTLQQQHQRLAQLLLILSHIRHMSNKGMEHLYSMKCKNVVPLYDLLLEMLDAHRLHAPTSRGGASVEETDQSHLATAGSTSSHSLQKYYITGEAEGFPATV

For `CCCCCCCCCc1ccccc1`, the Potency result in [1], in [2], in experiment [5], in experiment [8], in experiment [15] and in experiment [18] was “inactive” throughout. Further, the results for the activation in [3], in experiment [12] and in experiment [13] were -4.94% (inactive), -0.95% (inactive) and 0.637% (inactive), respectively. Also, the max response is 1.13% in experiment [4]; -8.55% in experiment [7]; -10.2% in experiment [9]; 2.35% (inactive) in experiment [10]; -0.702% (inactive) in experiment [14]; 4.47% (inactive) in experiment [16]. The values for the max response in experiment [17] and in [19] were 2.81% (inactive) and 1.1% (inactive), respectively. The outcome in [6] and in experiment [20] was inactive. The activity change % (negative = inhibition) in experiment [11] is 0.977% (inactive).
As to `CCc1cccc(C)c1N(C(=O)CS(=O)(=O)O)[C@@H](C)COC`, the Potency result in experiment [1], in experiment [2], in experiment [5], in experiment [8], in experiment [15] and in experiment [18] was “inactive” in each case. Moreover, the activation in [3] is -18.8% (inactive); in [12], 3.16% (inactive); in experiment [13], -0.669% (inactive). The max response is 24.1% in experiment [4]; -8.42% in experiment [7]; 9.75% in [9]; -22.6% (inactive) in experiment [10]; -5.93% (inactive) in experiment [16]; -5.4% (inactive) in experiment [17]. The max response in experiment [19] is -5.94% (inactive). Besides, the result in [6] and in experiment [20] was inactive. Also, the activity change % (negative = inhibition) in [11] is -18.4% (inactive).
Turning to `CC(C)c1ccc2cc(C(C)C)ccc2c1`, the Potency result in [1], in experiment [2], in experiment [8] and in experiment [18] was “inactive” in each case. For the same compound, the activation in [3] is -1.13% (inactive); in experiment [13], 1.48% (inactive). The max response in experiment [9] was -11.7%; in experiment [10], -6.87% (inactive); in experiment [14] it was -0.981% (inactive); in experiment [16], 7.43% (inactive); in experiment [17] it was -0.947% (inactive); in experiment [19], 1.57% (inactive). Further, the activity change % (negative = inhibition) in experiment [11] is -11% (inactive). Further, in experiment [20], the result was inactive.
Take `COC(=O)c1cccc(C(=O)OC)c1`: the Potency entry in experiment [1], in experiment [2], in experiment [5], in [15] and in experiment [18] was “inactive” in each case. The max response was -2.46% in experiment [4]; -11.8% in experiment [7]; -14.8% in [9]; -0.335% (inactive) in [10]; 0.364% (inactive) in experiment [14]; -6.37% (inactive) in experiment [16]. Also, the figures for the max response in experiment [17] and in experiment [19] were -8.05% (inactive) and 2.45% (inactive), respectively. The outcome in [6] was inactive. In addition, the activity change % (negative = inhibition) in experiment [11] is 1.41% (inactive). Also, the activation is 2.13% (inactive) in experiment [12] and 1.87% (inactive) in [13].
For the compound `CCCCCCCCCCCCCCCCCCN`, the Potency entry in [1], in [2], in experiment [5], in experiment [8], in [15] and in experiment [18] was “inactive” in each case. Moreover, the activation in [3] is -6.46% (inactive); in [12], -1.5% (inactive); in experiment [13], 0.284% (inactive). Further, the max response in [4] was 13.6%; in experiment [7], -24%; in experiment [9] it was -8.83%; in [10] it was 4.01% (inactive); in experiment [14] it was 0.121% (inactive); in [16], -7.69% (inactive). The max response in experiment [17] was 4.92% (inactive); in experiment [19], -2.88% (inactive). For the same compound, the activity change % (negative = inhibition) in experiment [11] is 13% (inactive). In addition, the call in [20] was inactive.
As for `CCCCOC(=O)c1ccccc1`, the Potency entry in [1], in experiment [2], in [5], in [15] and in experiment [18] was “inactive” each time. Moreover, the activation was -8.22% (inactive) in [3] and -4.18% (inactive) in experiment [12]. The max response in experiment [4] was 0.0882%; in experiment [7], -7.9%; in experiment [9] it was -1.79%; in experiment [10], 3.76% (inactive); in experiment [14] it was -1.04% (inactive); in [16], 21.3% (inactive). The max response was -6.32% (inactive) in [17] and -2.16% (inactive) in experiment [19]. Also, the compound was called inactive in experiment [20].

For the origin of these results see PubChem BioAssay (NCATS).
